Hits are enriched below; roughly 3.9% of the tested compounds scored in any of these assays.
PrPC surface inh: cell surface PrPC inhibition, primary TR-FRET screen; P04156; TR-FRET read-out; inhibition, % at 13.8 µM; 370,000 compounds, 0.43% hits; AID 720596; in the data active = inhibition above about 24%; also: 0% = median of the test wells and 100% = reference compound wells
Mtb FBA inh: inhibits M. tuberculosis FBA enzyme; P9WQA3; inhibition, % at 1 µM; 360,000 compounds, 2.3% hits; purified M. tuberculosis FBA, fluorescence read-out; AID 588726; in the data active = inhibition above about 27%;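 also: 0% = vehicle and 100% = reference inhibitor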
BH1578 lux ind: quorum light induction in luxS cqsA deficient V. cholerae; 350,000 compounds, 0.16% hits; activation, % at 18.7 µM; V. cholerae BH1578 lux reporter, luminescence, 6 h; in the data active = activation mostly above about 9.7%, no sharp cut-off
3CLpro inhibitor: SARS-CoV 3CLpro protease inhibition; P0C6X7; 290,000 compounds, 0.14% hits; recombinant SARS-CoV 3CLpro, quenched FRET peptide cleavage; inhibition, % at 6 µM; in the data active = inhibition above about 12%
GDH-TPI counter: counter-screen for M. tuberculosis FBA inhibitors: GDH-TPI coupled enzymes | GDH-TPI coupled enzyme counterscreen, NADH absorbance | inhibition, % at 4.8 µM | 360,000 compounds, 1.2% hits; in the data active = inhibition above about 30%;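 also: 0% = DMSO wells and 100% = wells lacking the enzyme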
PrPC TRFRET cf: confirmation of inhibitors of cell surface human prion protein | cell surface PrPC level, TR-FRET | inhibition, % at 13.8 µM | shares compounds with PrPC surface inh | AID 743200 | 1,500 compounds, 65% hits; in the data active = inhibition above about 25%
LD9 cytotox: LD9 cell cytotoxicity, PrPc inhibitor counter-screen | shares compounds with PrPC surface inh | LD9 cells cytotoxicity, luminescence viability | inhibition, % at 13.8 µM | 1,500 compounds, 29% hits; in the data active = inhibition above about 9.5%
* marks the source's active call; other numbers are inactive results; i = inactive; · = no result given.

SMILES | PrPC surface inh | Mtb FBA inh | BH1578 lux ind | 3CLpro inhibitor | GDH-TPI counter | PrPC TRFRET cf | LD9 cytotox
CN1C(=O)NC(c2ccc(Cl)cc2)C2=C1CC(C)(C)CC2=O (centres undefined) | 0 | 0 | -1 | 5 | 11 | · | ·
O=c1ccc2cc3c(-c4ccccc4)coc3cc2o1 | -1 | 12 | i | 1 | 9 | · | ·
COc1ccc(C(=O)NCc2ccc3c(c2)cc(C)n3C)cc1 | 66* | 1 | 0 | -4 | 13 | 9 | -5
COc1cccc(CSc2nc3ccncc3[nH]2)c1 | -4 | 0 | 0 | -2 | 3 | · | ·
CCCN(C(=O)C(=O)Nc1ccc2nc3n(c(=O)c2c1)CCCCC3)c1ccc(OCC)cc1 | 31* | 1 | 0 | 1 | 8 | 12 | -2
CC(=O)c1ccc(N2CCN(C(=O)c3cccs3)C(C)C2)c(F)c1 (centres undefined) | 0 | 0 | i | -5 | 21 | · | ·
O=C(NC(Nc1nc2ccc([N+](=O)[O-])cc2s1)(C(F)(F)F)C(F)(F)F)c1ccccc1Cl | 67* | -7 | 0 | 3 | 12 | 66* | 63*
CN1CCc2c(sc(NC(=O)c3ccc([N+](=O)[O-])o3)c2C(N)=O)C1 | 44* | -8 | 0 | -2 | 9 | 42* | 61*
CCN(CC)CC#CCC(OC)(c1ccccc1)c1ccccc1 | 1 | 1 | -1 | -5 | 2 | · | ·
COC(=O)Cn1ncc(N(C)Cc2ccccc2)c(Cl)c1=O | -1 | 2 | 0 | 0 | 10 | · | ·
CC(=O)c1nnn(-c2nc(N)nc(N(c3ccccc3)c3ccccc3)n2)c1C | 25* | 0 | -1 | -1 | 17 | 91* | -7
Oc1ccc(/C=N/Nc2nccnc2Cl)c(O)c1 | 25* | -1 | 0 | 1 | 26 | 33* | 24*
O=C(O)CCCCCCC1C(=O)NC(=O)N1CCC(O)C1CCCCC1 (centres undefined) | 27* | 0 | i | -3 | -4 | 19 | -8
OCC1OC(n2ccc3c(NO)ncnc32)C(O)C1O (centres undefined) | 53* | 5 | i | · | 6 | 44* | 92*
O=C1N/C(=C/c2cccs2)C(=O)N1Cc1ccccc1F | 2 | 4 | 4 | 2 | 6 | · | ·
NC(=O)CSc1nc(-c2ccccc2)nc2ccccc12 | 70* | -2 | i | -4 | 8 | 72* | -9
CNC(=S)N1N=C(c2ccccc2)CC1c1ccccc1Cl (centres undefined) | 8 | 2 | 0 | -5 | 6 | · | ·
O=C(NC1CCCCC1)C(c1cc2c(cc1[N+](=O)[O-])OCO2)N1CCCCC1 (centres undefined) | · | · | · | 2 | · | · | ·
COc1ccc(NC2CCCN(C(=O)c3ccc4nc(C)c(C)nc4c3)C2)cc1OC (centres undefined) | 7 | -1 | 0 | -3 | 19 | · | ·
COc1ccc2c(c1)C(=O)N1[C@H]3c4cc(C)ccc4OC[C@@H]3[C@H](c3ccccc3)[C@]1(C)C(=O)N2 | 34* | -2 | 1 | · | 13 | 23 | -6
CC(=O)c1sc(NC(=O)C(C)C)nc1C | 33* | 4 | i | -2 | 10 | 35* | -3
CCCCN(C=O)c1c(CC)nc2ccc(C(=O)NCCc3ccccn3)cn12 | 2 | 1 | 0 | · | 5 | · | ·
Cc1ccc2c(c1)[C@H]1[C@H](CO2)[C@H](c2ccccc2)[C@]2(C)C(=O)Nc3ccc(Cl)cc3C(=O)N12 | 25* | 5 | -1 | · | 2 | 14 | -7
Cc1sc2ncnc(SCC(=O)NC(=O)c3cccn3C)c2c1C | 31* | -3 | 0 | 2 | -4 | 77* | -5
O=C1C=CC2C3C(=O)N(c4ccccc4)C(=O)C3C1N2Cc1ccccc1 (centres undefined) | 49* | -2 | -1 | · | 5 | 4 | 99*
SMILES | PrPC surface inh | Mtb FBA inh | BH1578 lux ind | 3CLpro inhibitor | GDH-TPI counter | PrPC TRFRET cf | LD9 cytotox
O=C(NCc1ccc2c(c1)OCO2)C(=O)NCC1OCCCN1S(=O)(=O)c1ccccc1 (centres undefined) | 8 | 0 | i | · | 6 | · | ·
Cc1oc(-c2cccc(Cl)c2)nc1CN1CCC(C(=O)NCCCN2CC(C)CC(C)C2)CC1 (centres undefined) | · | 2 | i | -2 | 5 | · | ·
CC1CN(C(=O)CCc2cc(C(C)(C)C)c(O)c(C(C)(C)C)c2)CC(C)O1 (centres undefined) | 26* | 1 | -3 | 0 | -6 | 29* | 18*
Cc1cc(Br)c2nc3c(c(C(=O)O)c2c1)CCCCC3 | 117* | -3 | -3 | 2 | 10 | 132* | -4
CC(C)C[C@H]1COc2cccc(N3CCOCC3)c2S(=O)(=O)N1 | -5 | · | · | · | · | · | ·
OC[C@H]1O[C@@H](c2nc3ccc(-c4nc(-c5ccc(Br)cc5)no4)cc3[nH]2)C[C@@H]1O | 29* | 3 | 0 | · | 15 | 21 | 4
Fc1ccc(Cn2ccc3ccc(-c4ccc5ccn(Cc6ccc(F)cc6F)c5c4)cc32)c(F)c1 | 6 | · | · | · | · | · | ·
COCCN(CC(=O)Nc1cccc(C)c1C)C(=O)c1cc(-c2ccncc2)nc2ccccc12 | -9 | 7 | i | · | 23 | · | ·
O=C1Nc2ccc(S(=O)(=O)NCc3ccco3)c3cccc1c23 | -17 | 26 | 1 | 0 | 7 | · | ·
COc1cccc(/C=N/Nc2nccnc2Cl)c1O | 2 | -5 | i | 4 | 8 | · | ·
CC(C)(C)c1ccc(-n2nc(C#N)c(Cl)cc2=O)cc1 | 69* | 4 | 0 | 8 | 8 | 70* | 98*
CCN(CC)Cc1c(C(=O)N/N=C/c2cccc3ccccc23)nnn1-c1nonc1N | 2 | 0 | -1 | 4 | 15 | · | ·
Cc1cc2cc(CNC(=O)c3ccc4c(c3)OCO4)ccc2n1C | 53* | -1 | i | -2 | -1 | 10 | -1
Cc1ccc(-c2cc(C(=O)N(C)Cc3cnn(C)c3C)c3cc(Br)ccc3n2)cc1 | 75* | 4 | i | 4 | 16 | 90* | 4
CC(C)(C)c1nc(SCC(=O)NNC(=O)c2ccccc2)c2ccccc2n1 | 45* | 0 | i | 5 | -1 | 67* | -11
COC(=O)c1ccc(-c2nc(O)c(C)s2)cc1 | 4 | -1 | 0 | 2 | 3 | · | ·
Cc1[nH]n(-c2ccccc2)c(=O)c1/C=N/NC(=O)c1cccc(F)c1 | 52* | 10 | -1 | -1 | 20 | 54* | 23*
CCN(CC)CC(C)(C)C(=O)/C=C/c1ccc(/C=C/C(=O)C(C)(C)CN(CC)CC)cc1 | 90* | -3 | i | · | 59* | 105* | 96*
COc1ccc(NC(=O)C2=CC(c3ccco3)=NS(=O)(=O)N2C)cc1OC | -30 | -1 | 0 | 1 | 27 | · | ·
O=[N+]([O-])c1ccc2[nH]c(O)c(N=Nc3ccc(F)cc3)c2c1 | -2 | -6 | -1 | 4 | 1 | · | ·
